Screens deposited in PubChem by National Center for Advancing Translational Sciences (NCATS).
A selection: hits, their analogues and other compounds. The true share with any hit is near 2.3%.
Abeta rescue – restores growth of yeast expressing A-beta42 peptide; Potency, µM (top dose mostly 46.1 µM), usual class: activators; yeast expressing A-beta42, growth rescue, OD600, 48 h; response scale: 0% DMSO, 100% iron-clioquinol control; AID 1347071; 410,000 compounds, 0.063% hits; note: potency is the fitted concentration of half-maximal effect; nearly all actives have a fitted effect of over 55% in size
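Growth rescue measured by 600 nm absorbance after 48 h yeast culture at 30 C with compound. Values normalized between DMSO and an equimolar ferric chloride plus clioquinol control.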
aSyn rescue – rescues yeast growth from alpha-synuclein toxicity; AID 652106; 370,000 compounds, 0.14% hits; Yeast expressing alpha-synuclein, growth rescue, BacTiter-Glo, 24 h; Potency, µM (highest dose often 46.1 µM), without a hit: top-dose growth rescue (activation), usual class: activators; note: potency is the fitted concentration of half-maximal effect; % of control where 0% means no effect; nearly all actives have a fitted effect of over 65% in size
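Readout is rescue of growth in alpha-synuclein-expressing yeast, so inhibitors of toxicity appear as activators. Growth after 24 hr at 30 deg C in galactose medium is quantified by luminescence.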
TDP-43 yeast inh – inhibitors of TDP-43 toxicity in yeast. Potency, µM (series often up to 46.1 µM), without a hit: top-dose growth rescue (activation), usual class: activators. AID 652104. TDP-43 expressing yeast growth rescue, BacTiter-Glo, 24 h. 410,000 compounds, 1.8% hits; note: potency is the fitted concentration of half-maximal effect; % of control where 0% means no effect; nearly all actives have a fitted effect of over 50% in size
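Luminescence from BacTiter-Glo reports growth of TDP-43-expressing yeast after 24 hr at 30 deg C with compound. Cells were raffinose-pregrown to mid-log, then seeded in galactose medium at OD600=0.02.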
pAkt inh – Akt phosphorylation inhibition; Neuro2A IGF-stimulated pAkt S473 HTRF, 20 min; hits give low values; activity change, % for hits at 50 µM; 360,000 compounds, 0.32% hits; in the data active = activity change below about -80%; inconclusive = mostly about -51% to -80%; note: % is set by controls: 0 for no effect and ±100 for the full control effect
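Neuro2A cells (4,500/well, DMEM with 0.5% FBS) were treated with compound at a single 50 µM final concentration, stimulated with 6 nM IGF for 20 min at 37 °C, and lysed. Phospho-Akt Ser473 was read by HTRF as 665/615 ratio ×10^4.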
FUS suppressor – suppressors of FUS proteinopathy in yeast | S. cerevisiae FUS-expressing, growth rescue, OD600, 24 h | Potency, µM (titrated, usually from 76.6 µM), usual class: activators | 390,000 compounds, 0.24% hits | AID 1347120;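 note: potency is the fitted concentration of half-maximal effect; plate controls were DMSO vehicle for no effect and reference control for full effect; nearly all actives have a fitted effect of over 55% in size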
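FUS-expressing yeast, raffinose-pregrown, induced in 2% galactose minimal medium at OD 0.005; compounds in a dilution series, 24hr at 30C. Growth restoration read as absorbance at 600 nm. CP55940 positive control, DMSO negative.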
Numbers without * were called inactive; [ ] = dose if it differs, or a comment. Unless noted, calls come from the whole dose curve; as a rule, active = well fitted curve in the direction sought with a large enough effect; inconclusive = small, poorly fitted or top-dose-only effect, or another doubt; inactive = no such curve, though single readings can be large; an effect the other way counts as inactive or inconclusive.

How did CC1CN(c2nc3c(c(=O)n(Cc4ccc(Cl)c(Cl)c4)c(=O)n3C)n2C)CC(C)O1 (configuration not stated) do in these assays?
Abeta rescue: inactive; aSyn rescue: 10%; TDP-43 yeast inh: 25µM*; pAkt inh: inactive; FUS suppressor: inconclusive

How did Cc1ccc(C)c(NC(=O)C2CCN(c3cc(C)nc4c(-c5ccc(Cl)cc5)c(C)nn34)CC2)c1 do in these assays?
Abeta rescue: inactive; TDP-43 yeast inh: 20%; FUS suppressor: inactive

How did c1ccc2sc(-c3ccncc3)nc2c1 do in these assays?
Abeta rescue: inactive; aSyn rescue: inconclusive; TDP-43 yeast inh: 2%; pAkt inh: inactive; FUS suppressor: inactive

What do the screens show for `COc1cc2ncc3c(-c4ccccc4)nn(-c4ccc(C)cc4)c3c2cc1OC`?
Abeta rescue: inactive; TDP-43 yeast inh: 7.1µM*; FUS suppressor: inactive

What do the screens show for `CCCCOc1ccc(C(=O)NCc2nnnn2-c2ccc(C)c(C)c2)cc1`?
Abeta rescue: inactive; TDP-43 yeast inh: 20µM*; FUS suppressor: inactive

What do the screens show for `O=C(NCc1ccco1)c1cccc2c(-c3ccc(F)c(F)c3)coc12`?
Abeta rescue: inactive; aSyn rescue: 1%; TDP-43 yeast inh: 14µM*; pAkt inh: inactive; FUS suppressor: inactive

What do the screens show for `CC(=O)[C@H]1CC[C@H]2[C@@H]3CC=C4C[C@@H](O)CC[C@]4(C)[C@H]3CC[C@]12C`?
Abeta rescue: inactive; aSyn rescue: 12%; TDP-43 yeast inh: -4%; pAkt inh: inactive; FUS suppressor: inactive

How did C=CCc1c(C)nc2nc(SCC(=O)Nc3ccc(C)c(C)c3)nn2c1C do in these assays?
Abeta rescue: inactive; TDP-43 yeast inh: 29%; FUS suppressor: inactive

How did Cc1c(C(=O)N2CCC(C)CC2)c(S(=O)(=O)N2CCN(c3ccc(Cl)cc3)CC2)c(C)n1C do in these assays?
Abeta rescue: inactive; TDP-43 yeast inh: 0%; FUS suppressor: inconclusive

How did c1ccc(-n2cnc3cc(NCc4ccncc4)ccc32)cc1 do in these assays?
Abeta rescue: inactive; aSyn rescue: 1%; TDP-43 yeast inh: 26%; pAkt inh: -103%*; FUS suppressor: inactive

What do the screens show for `CC(=O)N1CCc2c(sc3c2c(=O)n(Cc2ccccc2)c(=O)n3Cc2cccc(Cl)c2)C1`?
Abeta rescue: inactive; TDP-43 yeast inh: 8%; FUS suppressor: inactive

Results for Cn1c(-c2cccc(Br)c2)cnc1NCc1cccc(F)c1 ?
Abeta rescue: inactive; TDP-43 yeast inh: 0%; FUS suppressor: inactive

What do the screens show for `O=C(NC(=S)NC1CCCc2ccccc21)c1ccc(F)cc1` (configuration not stated)?
Abeta rescue: inconclusive; aSyn rescue: -21%; TDP-43 yeast inh: inconclusive; pAkt inh: inactive; FUS suppressor: inactive

Results for Cc1c(C(=O)NCc2ccc(F)cc2)sc(=O)n1Cc1ccc(Cl)c(Cl)c1 ?
Abeta rescue: inconclusive; aSyn rescue: inconclusive; TDP-43 yeast inh: inconclusive; pAkt inh: inactive; FUS suppressor: inconclusive

How did CCCCN1C(C(=O)c2ccccc2)=C(OC(=O)CC)c2ccccc2S1(=O)=O do in these assays?
Abeta rescue: inactive; TDP-43 yeast inh: 22µM*; FUS suppressor: inactive

What do the screens show for `CCCOc1ccccc1N/C(=N/c1nc(C)cc(C)n1)NC(=O)COc1ccc(OC)cc1`?
Abeta rescue: inactive; aSyn rescue: -26%; TDP-43 yeast inh: 2.2µM*; pAkt inh: inactive; FUS suppressor: inconclusive

What do the screens show for `Cc1cc(Cl)cc(Cl)c1OCC(=O)NCc1ccco1`?
Abeta rescue: inactive; aSyn rescue: 5%; TDP-43 yeast inh: 14µM*; pAkt inh: inactive; FUS suppressor: inactive

Results for C/C(=C\C(=S)Nc1ccccc1)Nc1ccc2ccccc2c1 ?
Abeta rescue: inactive; aSyn rescue: -2%; TDP-43 yeast inh: 13µM*; pAkt inh: inactive; FUS suppressor: inactive

What do the screens show for `N/C(=N\OC(=O)c1ccc(Cl)c([N+](=O)[O-])c1)c1ccccc1`?
Abeta rescue: inactive; aSyn rescue: 5%; TDP-43 yeast inh: 13µM*; pAkt inh: inactive; FUS suppressor: inactive

Results for O=[N+]([O-])c1nn(-c2ccccc2)n(O)c1=NCCc1ccccc1 ?
Abeta rescue: inactive; aSyn rescue: 2%; TDP-43 yeast inh: 7.1µM*; pAkt inh: inactive

Results for CC(C)Sc1nc(N)nc(-c2cccs2)c1C#N ?
Abeta rescue: inactive[9.22 µM]; aSyn rescue: 0%; TDP-43 yeast inh: 18µM*; pAkt inh: inactive; FUS suppressor: inactive

Results for CCc1nc2ccc(C(=O)Nc3cc(-c4ccccc4)ccc3OC)cn2c1N(CC)Cc1cccc(Br)c1 ?
Abeta rescue: inactive; aSyn rescue: 0%; TDP-43 yeast inh: 16µM*; pAkt inh: inactive; FUS suppressor: inconclusive

What do the screens show for `COc1cccc(C2=NS(=O)(=O)N(C)C(C(=O)Nc3ccccc3SC)=C2)c1`?
Abeta rescue: inactive; TDP-43 yeast inh: 18%; FUS suppressor: inactive

What do the screens show for `COc1ccccc1CNc1nc2cc(-c3ccc(OC)c(OC)c3)sc2c(=O)n1C`?
Abeta rescue: inactive; aSyn rescue: 13%; TDP-43 yeast inh: inconclusive; pAkt inh: inactive; FUS suppressor: inconclusive

What do the screens show for `COC(=O)[C@]1(C)N[C@H](CN(C)S(=O)(=O)c2ccccc2)[C@@H]2C(=O)N(C)C(=O)[C@@H]21`?
Abeta rescue: inactive; aSyn rescue: -6%; TDP-43 yeast inh: 14%; pAkt inh: inactive; FUS suppressor: inactive

Results for Cc1c2cnn(-c3ccccc3)c(=O)c2c(C)n1CC(=O)NCc1ccc(Cl)cc1 ?
Abeta rescue: inactive; TDP-43 yeast inh: -1%; FUS suppressor: inactive

What do the screens show for `O=C(CCCCn1c(=O)c2ccccc2n(Cc2cccc(F)c2)c1=O)NCc1ccc2c(c1)OCO2`?
Abeta rescue: inactive; TDP-43 yeast inh: 28%; FUS suppressor: inactive

Results for Cc1noc2nc(C(=O)O)nc(N3CCCCC3)c12 ?
Abeta rescue: inactive; TDP-43 yeast inh: inconclusive; FUS suppressor: inactive

What do the screens show for `CC(NC(=O)CSc1n[nH]c(-c2ccccc2Cl)n1)c1nc2ccccc2n1C` (configuration not stated)?
Abeta rescue: inactive; TDP-43 yeast inh: 7%; FUS suppressor: inactive

Results for COc1cccc(CNC(=O)c2ccc(F)c(S(=O)(=O)N3CCCCC3)c2)c1 ?
Abeta rescue: inactive; aSyn rescue: 0%; TDP-43 yeast inh: inconclusive; pAkt inh: inactive; FUS suppressor: 35µM*
